Data taken from PubChem BioAssay (EPA / NIEHS).
“And” between values parts separate entries of the source, which are not always exact repeats. Equal values may be shown once. Results filed as inconclusive are left out. The source made the active and inactive calls. How the source made its calls: active means hit-call score of the fitted dose curve at least 0.9, where 1 is the maximum; inconclusive means response in the unintended direction; inactive means score below 0.9.

Each compound was assayed against Androgen Receptor/SRC-1 Co-activator, AR (gene 367) (UniProt P10275) (assay: OT_AR_ARSRC1_0480: Odyssey Thera (OT) 8-hour HEK293T Protein-Complementation Assay for Androgen Receptor/SRC-1 Co-activator (AID 2283354);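 further: hits raise the complementation signal above DMSO so AC50 marks enhancers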).
Androgen Receptor/SRC-1 Co-activator, AR (gene 367), sequence (P10275 whole entry, looked up, the tested form may be a part): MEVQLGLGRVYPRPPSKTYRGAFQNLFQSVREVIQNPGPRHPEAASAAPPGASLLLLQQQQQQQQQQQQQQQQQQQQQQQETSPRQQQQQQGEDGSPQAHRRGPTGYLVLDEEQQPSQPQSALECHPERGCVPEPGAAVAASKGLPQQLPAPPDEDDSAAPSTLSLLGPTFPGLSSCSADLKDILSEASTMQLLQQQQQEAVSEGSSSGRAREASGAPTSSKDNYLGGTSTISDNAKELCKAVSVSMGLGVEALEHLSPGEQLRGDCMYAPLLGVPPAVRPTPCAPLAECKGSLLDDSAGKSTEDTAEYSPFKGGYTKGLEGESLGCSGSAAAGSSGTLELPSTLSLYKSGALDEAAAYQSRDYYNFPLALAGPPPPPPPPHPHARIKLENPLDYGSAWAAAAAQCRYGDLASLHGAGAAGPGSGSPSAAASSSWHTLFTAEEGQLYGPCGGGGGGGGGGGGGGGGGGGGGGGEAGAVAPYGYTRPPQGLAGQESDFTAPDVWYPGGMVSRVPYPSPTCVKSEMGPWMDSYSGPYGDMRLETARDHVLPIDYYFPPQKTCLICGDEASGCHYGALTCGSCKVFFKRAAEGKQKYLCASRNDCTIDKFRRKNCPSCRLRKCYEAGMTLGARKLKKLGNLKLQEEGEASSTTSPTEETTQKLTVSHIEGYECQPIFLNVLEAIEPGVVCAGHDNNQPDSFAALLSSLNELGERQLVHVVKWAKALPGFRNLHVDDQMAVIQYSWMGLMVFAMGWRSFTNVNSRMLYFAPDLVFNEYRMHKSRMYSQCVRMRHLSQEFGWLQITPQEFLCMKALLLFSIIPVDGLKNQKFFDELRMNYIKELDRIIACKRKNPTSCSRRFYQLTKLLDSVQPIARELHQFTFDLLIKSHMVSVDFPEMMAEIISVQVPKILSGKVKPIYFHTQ
Protocol: OT_AR_ARSRC1_0480 is a cell-based, single-readout assay that uses HEK293T, a human kidney cell line, with measurements taken at 8 hours after chemical dosing in a 384-well plate.OT_AR_ARSRC1_0480 is one of one assay component(s) measured or calculated from the OT_AR_ARSRC1_0480 assay. It is designed to make measurements of protein fragment complementation, a form of binding reporter, as detected with fluorescence intensity signals by Protein-fragment Complementation technology.Data from the assay component OT_AR_ARSRC1_0480 was analyzed into 1 assay endpoint. This assay endpoint, OT_AR_ARSRC1_0480, was analyzed in the positive analysis fitting direction relative to DMSO as the negative control and baseline of activity. Using a type of binding reporter, measures of receptor for gain-of-signal activity can be used to understand the binding at the pathway-level as they relate to the gene AR. Furthermore, this assay endpoint can be referred to as a primary readout, because the performed assay has only produced 1 assay endpoint. To generalize the intended target to other relatable targets, this assay endpoint is annotated to the nuclear receptor intended target family, where the subfamily is steroidal.
Protein-fragment complementation assay, or PCA, is a method for the identification and quantification of protein-protein interactions. In the PCA, the proteins of interest ("bait" and "prey") are each covalently linked to fragments of a third protein (e.g. DHFR, which acts as a "reporter"). Interaction between the bait and the prey proteins brings the fragments of the reporter protein in close proximity to allow them to form a functional reporter protein whose activity can be measured. The OT AR / SRC-1 assay assessed androgen receptor chemical interactions using a rapidly maturing, intensely fluorescent mutant of YFP known as Venus, rationally dissected into two separate fragments. […] Fusion constructs were transfected into HEK293T cells with a (Gly4Ser)2 linker between the AR/SRC-1 and YFP fragment genes to facilitate complementation when interacting proteins bring fragments into close proximity. The construct is stably expressed in HEK293T cells. […] Images were acquired on an Evotec Opera at 2 wavelengths (488 and 635nm), and the ratio of fluorescence in the nucleus relative to fluorescence in the cytoplasm (N/C Ratio) in the 488nm channel was calculated for a minimum of 400 cells per image. Both agonists and antagonists of the AR receptor induce nuclear translocation to varying degrees. […] The OT AR/SRC-1 assay was also run for 16 hours (see description for OT_AR_ARSRC1_0960).
In the case of `N#CSCSc1nc2ccccc2s1`, the AC50 was 21.9 µM (active). With `CC1(C)C(C=C(Cl)Cl)C1C(=O)OCc1cccc(Oc2ccccc2)c1` (configuration not stated) the outcome was “inactive”. `Cc1nn(C)c(Oc2ccccc2)c1C=NOCc1ccc(C(=O)OC(C)(C)C)cc1` was tested, and the outcome was “inactive”. With `CSC(=O)c1cccc2nnsc12` the AC50 was 22.4 µM (active). For `CCCOC(=O)c1ccc(C(=O)OCCC)nc1`, the outcome was “inactive”. `CCCN(CCC)C(=O)SCC` was tested, and the outcome was “inactive”. For `CC(C)(c1ccc(O)cc1)c1ccc(O)cc1`, the outcome was “inactive”. In the case of `CCOC(=O)COc1cc(-n2ncc(C(F)(F)F)c(C)c2=O)c(F)cc1Cl`, the outcome was “inactive”. In the case of `O=C(c1ccc(O)cc1O)c1ccc(O)cc1O`, the AC50 was 11.1 µM (active) and 8.01 µM (active) and 9.37 µM (active). `CN(C)C(=O)Nc1ccc(Cl)c(Cl)c1` was tested, and the outcome was “inactive”. In the case of `C[C@]12CC[C@@H]3c4ccc(O)cc4C[C@@H](CCCCCCCCCS(=O)CCCC(F)(F)C(F)(F)F)[C@H]3[C@@H]1CC[C@@H]2O` (some centres not stated), the outcome was “inactive”. For `CCSC(=O)N(CC(C)C)CC(C)C`, the outcome was “inactive”. In the case of `CCOC(=O)C(C)Oc1ccc(Oc2nc3ccc(Cl)cc3o2)cc1` (configuration not stated), the outcome was “inactive”. In the case of `c1ccc2[nH]c(-c3cscn3)nc2c1`, the outcome was “inactive”. With `COC(=O)CSc1cc(N=c2sc(=O)n3n2CCCC3)c(F)cc1Cl` the outcome was “inactive”. For `CCCCOCCOCCOCc1cc2c(cc1CCC)OCO2`, the outcome was “inactive”. For `O=C(c1ccccc1)C1CCCCC1`, the outcome was “inactive”.
